Among all 65,000 compounds or so, about 2,100 (3.2%) showed an effect of 50% or more. The median lay at about -52%. For the sample, strong results were picked, then their nearest neighbours and some compounds at random.

The subject of the experiment is Plasmodium falciparum. The experiment is described as follows: Screen against P. falciparum Asexual Blood Stage (ABS), at 5uM. The format is functional, Dd2. Conditions: tested at 5 uM.
For `N#Cc1cccc(OCCN2CCCC2C(=O)NC2CC2)c1` (centres undefined), the INHIBITION was -14.2%. The same measure for `O=C(CC1CC1)NCc1cn2c(n1)CN(Cc1cccc(F)c1)CC2`: -52%; for `Cc1noc(C)c1CN1CCN(CCN(C)C)c2ncccc2C1`: 23.7%; for `O[C@@H]1C[C@H]2CN(Cc3ccccc3Cl)[C@H](Cc3ccccc3)CN2C1`: 56.3%. The same measure for `COc1ccc(C(O)CN2CC(n3nc(C)cc3C)C2)cc1` (centres undefined): 49.2%; for `Cc1ccc(CN2C[C@@H]3C[C@H](C(=O)Nc4cccnc4)[C@H](C2)O3)cc1`: 41.3%. With `Fc1ccc(CN2CCCN(Cc3cscn3)CC2)cc1` the figure was 43.6%; with `Cc1cc2n(n1)CC(CNCc1cnn(-c3ccccc3)c1)CN2` (centres undefined), -71.4%. With `Cn1cc(CN2CCOCC3(CCN(C4CCOCC4)C3)C2)cn1` (centres undefined), the INHIBITION is -41.5%. With `COc1ccc(C2Nc3ccccc3C3=NCCCN32)cc1OC` (centres undefined) the figure was -62.4%. With `Cc1ccc(CNC(c2ccccc2)c2nccn2C)cc1` (centres undefined) the figure was -267%; with `COc1cc(Cl)cc(CN2CCCC(N3CCCC3)C2)c1OC` (centres undefined), 64.1%.

`CN1CCCN(c2ccc(F)cc2CNC(=O)c2ccsc2)CC1`: the INHIBITION is recorded as 59.9%. With `CCOc1ccc(CNCCCn2ccnc2)cc1OC`, the INHIBITION was determined as -13.1%. The same measure for `Cn1cc([C@@H]2CN(S(=O)(=O)c3cccnc3)C[C@H]2N)c2ccncc21`: -21.6%. On to `c1cc(CCN2CCC(NCc3ccsc3)CC2)ccn1`, for which the INHIBITION is listed as -8.86%.

As to `CN(C)CC1CSCCCN1S(=O)(=O)Cc1ccc(C(F)(F)F)cc1` (centres undefined), the INHIBITION was 10.1%.

Regarding `COc1ccc(CN2CCC(O)(CN3CCCCC3)C2)c(C)c1` (centres undefined), the INHIBITION stood at 67.6%. For `Cn1ccc(C(=O)NCc2cccc(NC(=O)C3CCC3)c2)cc1=O`, the INHIBITION is given as -218%.

Consider `CCS(=O)(=O)N1CCc2c(COCc3ccncc3)cncc2C1`, for which the INHIBITION was -181%. Regarding `c1ccc2oc(CN3CCCC3c3noc(C4CC4)n3)nc2c1` (centres undefined), the INHIBITION was found to be 54.4%.

`COc1cc(Cl)c(CN2CCC(C(N)=O)C2)cc1Cl` (centres undefined): the INHIBITION was found to be 7.24%. As for `COc1ccc2ccccc2c1CNCC1CCS(=O)(=O)C1` (centres undefined), the INHIBITION came out at 67.4%. The same measure for `CCCn1ccnc1CN1CCC(O)(CN2CCCCC2)C1` (centres undefined): 18.6%; for `CN(C(=O)C1CCN(Cc2cnc3ccccn23)CC1)c1ccccc1`: 10%; for `CCc1cc(N(C)Cc2noc(CC(C)C)n2)ncn1`: -78.3%. As for `CC(C)n1ccnc1CN1CCCN(C(=O)c2cc(Cl)c[nH]2)CC1`, the INHIBITION came out at 39%. The same measure for `CN(C)c1ccnc(N2CCC(NCCOc3ccccc3)CC2)n1`: 61.5%; for `Cc1cnn(C2CN(c3ccccc3S(=O)(=O)C(F)(F)F)C2)c1`: -111%.

The record behind these values is ChEMBL document CHEMBL4513216, “Probing the Open Global Health Chemical Diversity Library for Multistage-Active Starting Points for Next-Generation Antimalarials” (ACS Infect Dis, 2020).
